# Data from the supplement of paper PMC10105736.
# ± gives the standard deviation of the averaged measurements.
# B1: CaBP1 (protein)
# chain: MRQLASILLLAFVVGSVSAFYSPSDGVVELTPSNFDREVLKDDAIWVVEFYAPWCGHCQSLVPEYKKLAKALKGVVKVGSVNADADSTLSGQFGVRGFPTIKIFGANKKSPTDYNGQRTAKAIAEAALAEVKKKVQGVLGGGGGSSSGGSGSSSGDDVIELTEDNFDKLVLNSDDIWLVEFFAPWCGHCKNLAPEWAKAAKELKGKVKLGALDATAHQSKAAEYNVRGYPTIKFFPAGSKRASDAQEYDGGRTASDIVSWASDKHVANVPAPELIEIINESTFETACEGKPLCVVSVLPHILDCDAKCRNKFLDTLRTLGEKFKQKQWGWAWAEGGQQLALEESLEVGGFGYPAMAVVNFKKMKFSVLKGSFSKDGINEFLRDISYGRGHTAPVRGAKKPAIVSVDPWDGKDGQLPTEEDIDLSDIDLDKDEL
# B2: Cpr47Eg (protein)
# chain: MKFFIAFACLLAVALANEDANVLRAEQQVNVDGFAYAVELDNSVNVQQKGDLNGEEWVVKGSQSWTSPENVPVSIQYIADANGYQVVSANPPLPTPPPIPEAIQRSLEYIAAHPPSQ
# B3: LTV1 (protein)
# chain: MVKGKKPYIDRKKAVTFHLVHRSQHDPLVTDENAPQRVLLEAAARQQKPKDPEPPTDPAQRQEELKKFGIHFDDDYDYMQHLKKRENDVVWEFMENPNQARKQKVQDSEKPGPAPKLMLPSSVFASEFEESEGMLNKAAPQTLRLDWDPDVVAALDSDCENEELEDDFVIQAMAEGDSDDEEWDDEDGEEQSDMDFDSDDLNEDENEDELMDRLAPLMRERRFDDEEVKSRFTEYSMSSSVIRRNEQLSLLDDRFEKFYATYDDPELGDLALEDIEGNWHQKHPVVMQCFQEFKKKDKGIEYNKEWDRERIEKYRNVVEGEEDPTEELVEYEVDDPKQKKWDCESILSTYSNIYNHPKVIDEPRRSRRSSASTNPAPIQIDPKTGLPTNVLRGGVDGQLTAKALANLADESPAATGPKSLCAKSVLSTLSVLSIRPKDETHEEKKERKRLLKDYRNERRIEKKANTEAFKEEKKRQTHVKINQRTNQQGASIV
# B4: Acp62F (protein)
# chain: MTDMWSLKICACLGLLLLFKPIDSMGWQGPKVDCTANGTQTECPVACPETCEYSGNGPCVKMCGAPCVCKPGYVINERIPACVLRSDCPKDVVRKEDMLLGVSNFKCFSRNYNCS
# B5: Uro (protein)
# chain: MFATPLRQPAAANHQTPKNSAGMDEHGKPYQYEITDHGYGKDAVKVLHVSRNGPVHAIQEFEVGTHLKLYSKKDYYQGNNSDIVATDSQKNTVYLLAKKHGIESPEKFALLLARHFINKYSHVEEAHVHVEAYPWQRVCQEETRTNVNGKCENGVQGNCDFSSIDNRSLHNHAFIFTPTALHYCDVVIRRTDPKQTVITGIKGLRVLKTTQSSFVNFVNDEFRSLPDQYDRIFSTVVDCSWEYSDTENLDFLRAWQTVKNIIIRNFAGDPQVGVSSPSVQHTLYLSERQVLDVLPQVSVISMTMPNKHYFNFDTKPFQKIAPGDNNEVFIPVDKPHGTIYAQLARKNINSHL
# B6: RpS13 (protein)
# chain: MGRMHAPGKGISQSALPYRRTVPSWLKLNADDVKEQIKKLGKKGLTPSKIGIILRDSHGVAQVRFVNGNKILRIMKSVGLKPDIPEDLYHMIKKAVAIRKHLERNRKDKDGKFRLILVESRIHRLARYYKTKSVLPPNWKYESSTASALVA
# B7: CanB (protein)
# chain: MGNETSLPMDMCSNFDADEIRRLGKRFRKLDLDNSGALSIDEFMSLPELQQNPLVQRVIDIFDADGNGEVDFKEFIQGVSQFSVRGDKLSKLRFAFRIYDMDNDGYISNGELFQVLKMMVGNNLKDTQLQQIVDKTICFADKDEDGKISFDEFCSVVGNTDIHKKMVVDV
# B8: Cnb (protein)
# chain: MGNETSLPMDMCSNFDADEIRRLGKRFRKLDLDNSGALSIDEFMSLPELQQNPLVQRVIDIFDADGNGEVDFKEFIQGVSQFSVRGDKLSKLRFAFRIYDMDNDGYISNGELFQVLKMMVGNNLKDTQLQQIVDKTICFADKDEDGKISFDEFCSVVGNTDIHKKMVVDV
# B9: su(Hw) (protein)
# chain: MSASKEGKEKKGKLLGVENISPPKDKRPATRMKLLNDVGAGEDSEASTTTTTSRTPSNKQEKRGSVAGSRIKILNEEILGTPKTEKRGATKSTAPAASTVKILNEKKTPSATVTAVETTKIKTSPSKRKKMEHYVLQAVKSENTKADTTVTVVTEEDDTIDFILADDEEVVPGRIENNNGQEIVVTEDDEDLGEDGDEDGEDSSGKGNSSQTKIKEIVEHVCGKCYKTFRRVQSLKKHLEFCRYDSGYHLRKADMLKNLEKIEKDAVVMEKKDICFCCSESYDTFHLGHINCPDCPKSFKTQTSYERHIFITHSEFSDFPCSICNANLRSEALLALHEEQHKSRGKPYACKICGKDFTRSYHLKRHQKYSSCSSNETDTMSCKVCDRVFYRLDNLRSHLKQHLGTQVVKKPEYMCHTCKNCFYSLSTLNIHIRTHTGEKPFDCDLCDKKFSALVALKKHRRYHTGEKPYSCTVCNQAFAVKEVLNRHMKRHTGERPHKCDECGKSFIQATQLRTHSKTHIRPFPCEQCDEKFKTEKQLERHVKTHSRTKRPVFSCAECKRNFRTPALLKEHMDEGKHSPKQQRSSMRSAVKIMERTDCAICDKNFDSSDTLRRHIRTVHECDPDDIFGVEPHPSKRAKKDIESEEVVPVALNTSAGSLISSQTDGNGVVVREFLVDEGDGAAQTITLENETYTILPLDGAIEGEQLTDEAGVKPEAKKEEAQVSPVVKKEQRKSLAASLAAAIADNLEESCSEDDFSGEILTEEDIKLKENVGKLIDMLVDPPILKKYGWPNAPEETVLCKVIENCGHDLTKGGENYAELDYGSRMREYCKLLFTVVIHNDSIKSLLNNFPIDDVIEYVLGDEDQDEGGLDKDNESHSGDEEAVSVTGETKTNEIREKPEKKEVSAKSEKKEIVGKAVDKDNSEEVVRENKKKPVGEQEKA
# B10: Caf1-55 (protein)
# chain: MVDRSDNAAESFDDAVEERVINEEYKIWKKNTPFLYDLVMTHALEWPSLTAQWLPDVTKQDGKDYSVHRLILGTHTSDEQNHLLIASVQLPSEDAQFDGSHYDNEKGEFGGFGSVCGKIEIEIKINHEGEVNRARYMPQNACVIATKTPSSDVLVFDYTKHPSKPEPSGECQPDLRLRGHQKEGYGLSWNPNLNGYLLSASDDHTICLWDINATPKEHRVIDAKNIFTGHTAVVEDVAWHLLHESLFGSVADDQKLMIWDTRNNNTSKPSHTVDAHTAEVNCLSFNPYSEFILATGSADKTVALWDLRNLKLKLHSFESHKDEIFQVQWSPHNETILASSGTDRRLHVWDLSKIGEEQSTEDAEDGPPELLFIHGGHTAKISDFSWNPNEPWIICSVSEDNIMQVWQMAENVYNDEEPEIPASELETNTA
# B11: Ilp6 (protein)
# chain: MVLKVPTSKVLLVLATLFAVAAMISSWMPQVAASPLAPTEYEQRRMMCSTGLSDVIQKICVSGTVALGDVFPNSFGKRRKRDLQNVTDLCCKSGGCTYRELLQYCKG
# B12: GstS1 (protein)
# chain: MADEAQAPPAEGAPPAEGEAPPPAEGAEGAVEGGEAAPPAEPAEPIKHSYTLFYFNVKALAEPLRYLFAYGNQEYEDVRVTRDEWPALKPTMPMGQMPVLEVDGKRVHQSISMARFLAKTVGLCGATPWEDLQIDIVVDTINDFRLKIAVVSYEPEDEIKEKKLVTLNAEVIPFYLEKLEQTVKDNDGHLALGKLTWADVYFAGITDYMNYMVKRDLLEPYPALRGVVDAVNALEPIKAWIEKRPVTEV
# B13: Timp (protein)
# chain: MDLRKHLGLLTLLLVAVFAFYGRPADACSCMPSHPQTHFAQADYVVQLRVLRKSDTIEPGRTTYKVHIKRTYKATSEARRMLRDGRLSTPQDDAMCGINLDLGKVYIVAGRMPTLNICSYYKEYTRMTITERHGFSGGYAKATNCTVTPCFGERCFKGRNYADTCKWSPFGKCETNYSACMPHKVQTVNGVISRCRWRRTQLYRKCMSNP
# B14: Cp36 (protein)
# chain: MQLGLWFGILAIAATPLVSANYGPAGGHGHGHGHGQYLSGPNAGLEEYVNVASGGNQQAANQIASQAEIQPTPEEARRLGRVQAQLQALNADPNYQKLKNSEDIAESLAETNLASNIRQGKIKVVSPQFVDQHLFRSLLVPSGHNNHQVIATQPLPPIIVHQPGAPPAHVNSGPPTVVRGNPVIYKIKPSVIYQQEVINKVPTPLSLNPVYVKVYKPGKKIEAPLAPVVAPVYSQPREYSQPQGYGSAGAASSAAGAASSADGNAYGNEAPLYNSPAPYGQPNY
# B15: CSN7 (protein)
# chain: MTQDMLLGNEEPSKSKETFLEKFCVLAKSSTGAALLDVIRQALEAPNVFVFGELLAEPSVLQLKDGPDSKHFETLNLFAYGTYKEYRAQPEKFIELTPAMQKKLQHLTIVSLAIKAKSIPYALLLSELEIDNVRHLEDIIIEAIYADIIHGKLFQNTRILEVDYAQGRDIPPGYTGQIVETLQAWVNSCDSVSNCIEMQIKYANAEKSKRLINKERVEQDLINLKKVLKSQTSDSDESMQIDTHGPGTSGGLGQSELRKKPSKLRNPRSAAVGLKFSK
# B16: Npc2a (protein)
# chain: MLRYAVIACAALVVFAGALEFSDCGSKTGKFTRVAIEGCDTTKAECILKRNTTVSFSIDFALAEEATAVKTVVHGKVLGIEMPFPLANPDACVDSGLKCPLEKDESYRYTATLPVLRSYPKVSVLVKWELQDQDGADIICVEIPAKIQ
# Columns and labels:
# Experiment in all cases: MAPPIT interaction score (arbitrary units); higher = stronger binary interaction signal, active = hit call of the paper;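 active = MAPPIT score above the 99th percentile of random reference set scores in the same batch; inactive = at or below it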
# [1] = target: Cdc50; settings: MAPPIT configuration: N-N; pair source set: DPIM
# [2] = target: Cnb; settings: pair source set: Lit-BM-16
# [3] = target: Cdc5; settings: MAPPIT configuration: N-N; pair source set: DPIM
# [4] = target: Cdlc2; settings: MAPPIT configuration: N-N; pair source set: Finley_Y2H
# [5] = target: Cpr56F; settings: MAPPIT configuration: N-N; pair source set: Finley_Y2H
# [6] = target: CanA1; settings: MAPPIT configuration: N-N; pair source set: Lit-BS-16
# [7] = target: Cpr47Eg; settings: MAPPIT configuration: N-N; pair source set: Lit-BM-16
# [8] = target: RpS13; settings: pair source set: Lit-BM-16
# [9] = target: Sas-6; settings: pair source set: Lit-BM-16
# [10] = target: cnn; settings: pair source set: Lit-BM-16
# [11] = target: Cp190; settings: MAPPIT configuration: N-N; pair source set: Lit-BM-16
# [12] = target: mod(mdg4); settings: pair source set: Lit-BM-16
# [13] = target: Caf1-55; settings: pair source set: Lit-BM-16
# [14] = target: Rph; settings: MAPPIT configuration: N-C; pair source set: RRS
# [15] = target: Coprox; settings: MAPPIT configuration: N-N; pair source set: RRS
# [16] = target: Chd64; settings: MAPPIT configuration: N-N; pair source set: RRS
# [17] = target: CkIIalpha-i3; settings: MAPPIT configuration: N-C; pair source set: screen_3
# [18] = target: Cda5; settings: MAPPIT configuration: N-N; pair source set: Lit-BS-16
# [19] = target: CSN4; settings: MAPPIT configuration: N-C; pair source set: Lit-BM-16
# [20] = target: Cog6; settings: MAPPIT configuration: N-N; pair source set: Finley_Y2H
# [21] = target: Caper; settings: MAPPIT configuration: N-N; pair source set: DPIM
# 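Note: HEK293T cells with Epo stimulation, STAT-responsive firefly luciferase reporter, fold induction versus unstimulated cells divided by the larger fold induction of two negative controls lacking either bait or prey.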
binder,measurement,setting,value
B1,MAPPIT interaction score,[1],0.0074 (inactive)
B2,MAPPIT interaction score,[2]; MAPPIT configuration: N-C,1.11 (inactive)
same,MAPPIT interaction score,[2]; MAPPIT configuration: N-N,-0.0471 (inactive)
B3,MAPPIT interaction score,[3],1.03 (inactive)
B4,MAPPIT interaction score,[4],2.6 (inactive)
B5,MAPPIT interaction score,[5],-0.112 (inactive)
B6,MAPPIT interaction score,[2]; MAPPIT configuration: N-N,0.219 (inactive)
B7,MAPPIT interaction score,[6],-0.226 (inactive)
B8,MAPPIT interaction score,[7],0.368 (inactive)
same,MAPPIT interaction score,[8]; MAPPIT configuration: N-C,0.361 (inactive)
same,MAPPIT interaction score,[8]; MAPPIT configuration: N-N,-0.0673 (inactive)
same,MAPPIT interaction score,[9]; MAPPIT configuration: N-C,0.335 (inactive)
same,MAPPIT interaction score,[9]; MAPPIT configuration: N-N,-0.212 (inactive)
same,MAPPIT interaction score,[10]; MAPPIT configuration: N-C,-0.173 (inactive)
same,MAPPIT interaction score,[10]; MAPPIT configuration: N-N,0.273 (inactive)
B9,MAPPIT interaction score,[11],0.105 (inactive)
same,MAPPIT interaction score,[12]; MAPPIT configuration: N-C,2.52 (inactive)
same,MAPPIT interaction score,[12]; MAPPIT configuration: N-N,0.317 (inactive)
B10,MAPPIT interaction score,[13]; MAPPIT configuration: N-C,2.19 (inactive)
same,MAPPIT interaction score,[13]; MAPPIT configuration: N-N,1.84 ± 0.68
same,MAPPIT interaction score,[14],2.27 (inactive)
B11,MAPPIT interaction score,[15],-0.378 (inactive)
B12,MAPPIT interaction score,[16],0.058 (inactive)
B13,MAPPIT interaction score,[17],0.0292 (inactive)
B14,MAPPIT interaction score,[18],0.061 (inactive)
B15,MAPPIT interaction score,[19],1.74 (inactive)
same,MAPPIT interaction score,[20],-0.342 (inactive)
B16,MAPPIT interaction score,[21],-0.361 (inactive)
